Experimental data from PubChem BioAssay (EPA / NIEHS).
Where “and” joins values, the source holds several entries; their conditions need not be identical. Equal values may be shown once. Results filed as inconclusive are left out. A structure can be active in one record and inactive in another. Calls of active or inactive are those of the source. The calls were made as follows, unless noted: active = hit-call score of the fitted dose curve at least 0.9, where 1 is the maximum; inactive = score below 0.9.

Tests used:
[1] = ATG_PBREM_CIS: Attagene CIS-FACTORIAL HepG2 Assay for human Phenobarbital-responsive Enhancer Module (PBREM) (AID 2282955); conditions: HepG2 PBREM cis-reporter, Attagene multiplexed transcription; actives raise or lower the signal
Method in brief: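 Readout: reporter mRNA, fluorescent RT-PCR fragments separated by capillary electrophoresis. System: HepG2 transiently transfected with cis-regulated reporter units. Exposure: 24 h. Analysis: bidirectional, DMSO baseline.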

[2] = target: Paired box protein Pax-6 (Homo sapiens) (UniProt P26367); assay: ATG_Pax6_CIS: Attagene CIS-FACTORIAL HepG2 Assay for human Paired Box 6 (PAX6) (AID 2282956); conditions: HepG2 CIS-FACTORIAL PAX6 reporter transcription, RNA readout; actives raise or lower the signal
Chain of Paired box protein Pax-6 (Homo sapiens) (P26367 whole entry, looked up): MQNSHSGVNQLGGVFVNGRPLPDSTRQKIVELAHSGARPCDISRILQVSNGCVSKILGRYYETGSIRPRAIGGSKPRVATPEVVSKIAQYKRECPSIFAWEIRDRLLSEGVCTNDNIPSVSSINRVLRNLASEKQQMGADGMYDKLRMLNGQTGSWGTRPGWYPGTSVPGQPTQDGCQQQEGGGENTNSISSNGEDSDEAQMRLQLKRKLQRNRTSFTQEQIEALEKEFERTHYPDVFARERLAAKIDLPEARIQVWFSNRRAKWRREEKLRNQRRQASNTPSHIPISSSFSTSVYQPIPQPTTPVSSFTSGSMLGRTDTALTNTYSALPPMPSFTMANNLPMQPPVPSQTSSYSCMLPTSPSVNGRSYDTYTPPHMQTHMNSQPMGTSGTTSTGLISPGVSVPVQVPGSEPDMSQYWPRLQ
Method in brief: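 Readout: reporter transcript fluorescence after RT-PCR and capillary electrophoresis. Cells: HepG2, transiently transfected with cis-regulated MRTUs. Exposure 24 h. Gain or loss of signal fitted bidirectionally relative to DMSO.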

[3] = ATG_PXRE_CIS: Attagene CIS-FACTORIAL HepG2 Assay for human Pregnane X Receptor Element (PXRE) (AID 2282957); conditions: HepG2 Attagene CIS-FACTORIAL PXRE reporter, mRNA; actives raise or lower the signal
Method in brief: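 Read-out: fluorescence of reporter-specific RT-PCR products resolved by capillary electrophoresis, fitted bidirectionally relative to DMSO. Human HepG2 liver cells carried transfected cis-promoter reporter units and were exposed to chemicals for 24 h.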

[4] = ATG_PPRE_CIS: Attagene CIS-FACTORIAL HepG2 Assay for human Peroxisome Proliferator-activated Response Element (PPRE) (AID 2282958); conditions: HepG2 PPRE cis-element reporter, Attagene transcription factor profiling; actives raise or lower the signal
Method in brief: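 After human HepG2 hepatoma cells were transiently transfected with cis-promoter reporter constructs, they were exposed to test chemicals for 24 hours. Reporter RNA was then reverse-transcribed, PCR-amplified, FAM-labeled, HpaI-digested and quantified by capillary electrophoresis.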

[5] = ATG_RORE_CIS: Attagene CIS-FACTORIAL HepG2 Assay for human RAR-related Orphan Receptor Element (RORE) (AID 2282959); conditions: HepG2 Attagene cis-factorial RORE reporter, mRNA; actives raise or lower the signal
Method in brief: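 Measured here: transcript induction of a cis-regulated reporter in HepG2 cells transiently transfected via FuGene 6. After 24 h, RNA was processed by RT-PCR and fluorescent capillary electrophoresis; DMSO defined baseline activity.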

[6] = ATG_Sox_CIS: Attagene CIS-FACTORIAL HepG2 Assay for human SRY-box transcription factor (SOX) (AID 2282960); conditions: HepG2 Attagene cis-factorial SOX reporter, mRNA; actives raise or lower the signal
Method in brief: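 Using transiently transfected HepG2 cells, reporter transcription driven by cis elements was assessed 24 h after dosing. Signal was fluorescence of capillary-separated RT-PCR products, with DMSO defining baseline activity.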

[7] = target: Transcription factor Sp1 (Homo sapiens) (UniProt P08047); assay: ATG_Sp1_CIS: Attagene CIS-FACTORIAL HepG2 Assay for human Specificity Protein 1 (Sp1) (AID 2282961); conditions: HepG2 Sp1 cis-reporter transcription, actives raise or lower the signal
Chain of Transcription factor Sp1 (Homo sapiens) (P08047 whole entry, looked up): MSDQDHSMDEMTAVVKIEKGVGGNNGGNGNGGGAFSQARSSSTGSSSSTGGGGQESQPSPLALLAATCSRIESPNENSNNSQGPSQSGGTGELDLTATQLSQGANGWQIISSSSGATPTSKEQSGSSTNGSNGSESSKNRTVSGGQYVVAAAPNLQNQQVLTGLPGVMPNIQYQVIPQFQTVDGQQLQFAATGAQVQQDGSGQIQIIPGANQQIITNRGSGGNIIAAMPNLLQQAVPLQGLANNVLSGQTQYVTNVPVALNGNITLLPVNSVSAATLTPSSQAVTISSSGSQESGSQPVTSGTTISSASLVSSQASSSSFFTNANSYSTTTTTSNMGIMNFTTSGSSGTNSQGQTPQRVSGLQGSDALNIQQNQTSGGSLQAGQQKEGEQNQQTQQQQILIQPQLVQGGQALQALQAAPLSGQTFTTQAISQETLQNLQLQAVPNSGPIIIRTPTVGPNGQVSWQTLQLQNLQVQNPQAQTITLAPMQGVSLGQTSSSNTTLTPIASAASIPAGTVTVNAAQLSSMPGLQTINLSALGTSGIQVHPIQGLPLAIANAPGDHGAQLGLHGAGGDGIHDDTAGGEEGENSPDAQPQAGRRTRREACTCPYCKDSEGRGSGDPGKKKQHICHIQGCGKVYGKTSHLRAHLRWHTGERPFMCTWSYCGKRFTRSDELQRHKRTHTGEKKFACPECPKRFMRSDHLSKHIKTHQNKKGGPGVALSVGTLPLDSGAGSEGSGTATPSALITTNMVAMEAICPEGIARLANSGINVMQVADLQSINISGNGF
Method in brief: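 After transient transfection of HepG2 cells with cis-promoter reporter units and 24 h chemical treatment, reporter transcripts were quantified by RT-PCR and capillary electrophoresis fluorescence. Gain- and loss-of-signal fitted against DMSO.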

[8] = ATG_SREBP_CIS: Attagene CIS-FACTORIAL HepG2 Assay for human Sterol Regulatory Element Binding (SREBP) (AID 2282962); conditions: HepG2 Attagene cis-factorial SREBP reporter, mRNA; actives raise or lower the signal
Method in brief: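 Readout: fluorescent reporter-transcript peaks resolved by capillary electrophoresis after RT-PCR. Cells were human HepG2 carrying transfected cis-promoter reporter constructs, dosed for 24 h. Gain or loss of signal was fitted against DMSO controls.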

[9] = target: Signal transducer and activator of transcription 3 (Homo sapiens) (UniProt P40763); assay: ATG_STAT3_CIS: Attagene CIS-FACTORIAL HepG2 Assay for human Signal Transducer and Activator of Transcription 3 (STAT3) (AID 2282963); conditions: HepG2, Attagene cis-factorial STAT3 reporter transcription; actives raise or lower the signal
Chain of Signal transducer and activator of transcription 3 (Homo sapiens) (P40763 whole entry, looked up, the tested form may be a part): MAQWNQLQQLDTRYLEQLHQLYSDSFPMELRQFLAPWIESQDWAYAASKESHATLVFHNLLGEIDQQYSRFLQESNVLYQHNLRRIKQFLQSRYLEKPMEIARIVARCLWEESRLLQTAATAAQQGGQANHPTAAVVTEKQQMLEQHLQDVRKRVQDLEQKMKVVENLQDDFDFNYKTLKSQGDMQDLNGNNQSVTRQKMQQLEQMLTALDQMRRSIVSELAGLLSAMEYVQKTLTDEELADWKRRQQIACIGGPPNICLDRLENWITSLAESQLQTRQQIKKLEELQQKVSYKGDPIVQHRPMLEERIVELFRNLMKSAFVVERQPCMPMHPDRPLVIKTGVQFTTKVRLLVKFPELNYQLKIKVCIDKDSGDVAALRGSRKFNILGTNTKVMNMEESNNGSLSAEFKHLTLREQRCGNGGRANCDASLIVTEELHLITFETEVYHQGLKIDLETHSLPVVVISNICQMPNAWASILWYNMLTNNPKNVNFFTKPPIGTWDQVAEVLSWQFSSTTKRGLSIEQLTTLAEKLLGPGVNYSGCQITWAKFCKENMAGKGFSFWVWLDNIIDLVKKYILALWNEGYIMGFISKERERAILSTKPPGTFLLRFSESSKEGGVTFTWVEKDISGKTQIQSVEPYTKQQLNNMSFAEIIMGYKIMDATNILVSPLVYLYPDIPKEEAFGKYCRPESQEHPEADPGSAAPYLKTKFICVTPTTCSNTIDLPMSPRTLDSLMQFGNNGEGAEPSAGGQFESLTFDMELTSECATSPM
Method in brief: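 Fluorescence intensity of 6-FAM-labelled reporter fragments, separated by capillary electrophoresis after RT-PCR, gave the signal. Cells were HepG2 transfected with cis-element reporter units and treated 24 h; fitting was bidirectional relative to DMSO.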

[10] = ATG_TA_CIS: Attagene CIS-FACTORIAL HepG2 Assay for human TA Basal Promoter (AID 2282964); conditions: HepG2 Attagene CIS-factorial TA basal promoter reporter; actives raise or lower the signal
Method in brief: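 Steps: transfect HepG2 with MRTUs; dose 24 h; isolate RNA, DNase-treat, reverse-transcribe; PCR and FAM-label reporter cDNA; digest with HpaI 2h at 37 C; run capillary electrophoresis. Activity fitted both directions against DMSO.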

[11] = ATG_TCF_b_cat_CIS: Attagene CIS-FACTORIAL HepG2 Assay for human T-Cell-Factor with beta-catenin (TCF/b-cat) (AID 2282965); conditions: HepG2 TCF/beta-catenin cis-reporter transcription, actives raise or lower the signal
Method in brief: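 HepG2, transient MRTU transfection, cis-element-driven reporters (endogenous TFs). 24 h compound exposure. Readout: reporter mRNA by RT-PCR + 6-FAM primer extension, HpaI digest, capillary electrophoresis. Gain/loss fit vs DMSO baseline.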

[12] = ATG_TAL_CIS: Attagene CIS-FACTORIAL HepG2 Assay for human TAL Basal Promoter (AID 2282966); conditions: HepG2 Attagene cis-factorial TAL promoter reporter; actives raise or lower the signal;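 also: background control endpoint measuring basal TAL promoter reporter mRNA not a specific factor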
Method in brief: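 HepG2, transient MRTU transfection, 24 h compound exposure; RNA → oligo(dT) RT → PCR → 6-FAM primer extension → HpaI digest → CE fluorescence. Bidirectional curve fit vs DMSO. Background-control readout.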

[13] = ATG_TGFb_CIS: Attagene CIS-FACTORIAL HepG2 Assay for human Transforming Growth Factor (TGF) (AID 2282967); conditions: HepG2 Attagene CIS TGFb reporter, mRNA transcription; actives raise or lower the signal
Method in brief: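 Cells were dosed for 24 hours, after which total RNA was reverse-transcribed and reporter sequences amplified, labeled and sized by capillary electrophoresis. Activity was fitted in both directions against DMSO.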

[14] = ATG_VDRE_CIS: Attagene CIS-FACTORIAL HepG2 Assay for human Vitamin D Receptor Element (VDRE) (AID 2282968); conditions: HepG2 VDRE cis-reporter transcription, actives raise or lower the signal
Method in brief: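 Compounds were applied for 24 h to HepG2 cells transfected with promoter-regulated reporter units. Total RNA was reverse-transcribed, and reporter amplicons were fluorescently labelled and sized by capillary electrophoresis.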

[15] = target: Steroid hormone receptor ERR1 (Homo sapiens) (UniProt P11474); assay: ATG_ERRa_TRANS: Attagene TRANS-FACTORIAL HepG2 Assay for human Estrogen-Related Receptor alpha (ERRa) (AID 2282971; active = hit-call score of the fitted dose curve at least 0.9, where 1 is the maximum); conditions: HepG2 Attagene TRANS reporter, ERRa transactivation
Chain of Steroid hormone receptor ERR1 (Homo sapiens) (P11474 whole entry, looked up, the tested form may be a part): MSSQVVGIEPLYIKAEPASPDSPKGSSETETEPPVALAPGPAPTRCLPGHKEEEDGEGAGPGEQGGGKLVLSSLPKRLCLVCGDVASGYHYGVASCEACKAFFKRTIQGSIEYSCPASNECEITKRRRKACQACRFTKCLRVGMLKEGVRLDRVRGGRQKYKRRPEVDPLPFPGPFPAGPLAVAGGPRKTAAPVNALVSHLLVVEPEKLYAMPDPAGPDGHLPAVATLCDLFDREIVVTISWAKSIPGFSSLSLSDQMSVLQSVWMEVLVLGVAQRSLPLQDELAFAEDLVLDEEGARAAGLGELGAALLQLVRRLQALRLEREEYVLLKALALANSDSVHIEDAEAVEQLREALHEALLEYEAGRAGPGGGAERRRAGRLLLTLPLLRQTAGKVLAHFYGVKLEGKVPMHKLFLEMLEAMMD
Method in brief: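 Transfected HepG2, 24 h dosing, ERRa-Gal4 chimera driving GAL4-UAS reporter. Readout: reporter mRNA via RT-PCR plus capillary electrophoresis (fluorescence). Positive direction vs DMSO control.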

[16] = target: X-box-binding protein 1 (Homo sapiens) (UniProt P17861); assay: ATG_Xbp1_CIS: Attagene CIS-FACTORIAL HepG2 Assay for human X-box Binding Protein 1 (XBP1) (AID 2282972); conditions: HepG2 XBP1 cis-element reporter, Attagene multiplex; actives raise or lower the signal
Chain of X-box-binding protein 1 (Homo sapiens) (P17861 whole entry, looked up, the tested form may be a part): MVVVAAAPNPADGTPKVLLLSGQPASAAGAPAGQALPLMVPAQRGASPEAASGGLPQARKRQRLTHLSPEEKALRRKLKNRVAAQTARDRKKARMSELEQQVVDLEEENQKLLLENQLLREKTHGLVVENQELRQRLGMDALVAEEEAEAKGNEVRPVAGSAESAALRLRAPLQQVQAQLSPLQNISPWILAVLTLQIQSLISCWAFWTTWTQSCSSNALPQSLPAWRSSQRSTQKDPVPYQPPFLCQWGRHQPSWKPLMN
Method in brief: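 Read-out: fluorescent reporter mRNA fragments resolved by capillary electrophoresis after RT-PCR. Human HepG2 liver cells carried transfected cis-promoter reporter units and were exposed to chemicals for 24 hours. Gain or loss of signal fitted relative to DMSO baseline.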

[17] = ATG_M_19_TRANS: Attagene TRANS-FACTORIAL HepG2 Assay for M19 Transcription Factor (Internal Marker) (AID 2282974; active = hit-call score of the fitted dose curve at least 0.9, where 1 is the maximum); conditions: HepG2 Attagene TRANS-FACTORIAL M19 internal marker reporter
Method in brief: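 Gain-of-signal in reporter mRNA, relative to DMSO, was scored from capillary electrophoresis fluorescence. HepG2 cells carried transiently transfected multiple reporter transcription units and were incubated with test chemicals for 24 h.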

[18] = target: Nuclear receptor subfamily 1 group I member 3 (Homo sapiens) (UniProt Q14994); assay: ATG_CAR_TRANS: Attagene TRANS-FACTORIAL HepG2 Assay for human Constitutive Androstane Receptor (CAR) (AID 2282969; active = hit-call score of the fitted dose curve at least 0.9, where 1 is the maximum;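 also: activators raise reporter mRNA above DMSO so AC50 marks induction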); conditions: HepG2 Attagene TRANS-FACTORIAL CAR reporter
Chain of Nuclear receptor subfamily 1 group I member 3 (Homo sapiens) (Q14994 whole entry, looked up, the tested form may be a part): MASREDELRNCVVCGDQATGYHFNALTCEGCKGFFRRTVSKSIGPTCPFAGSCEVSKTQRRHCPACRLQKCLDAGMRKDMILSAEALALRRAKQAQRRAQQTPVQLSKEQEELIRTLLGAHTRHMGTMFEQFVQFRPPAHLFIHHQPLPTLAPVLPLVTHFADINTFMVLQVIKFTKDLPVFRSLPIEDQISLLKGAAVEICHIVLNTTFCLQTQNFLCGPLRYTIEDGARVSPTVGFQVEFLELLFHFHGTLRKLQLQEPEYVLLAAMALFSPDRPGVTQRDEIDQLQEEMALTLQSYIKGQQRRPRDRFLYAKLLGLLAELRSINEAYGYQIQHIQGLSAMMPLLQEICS
Method in brief: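 Transiently transfected HepG2, multiplex TRANS reporters (CAR-Gal4 chimera driving GAL4-UAS reporter). 24 h dosing. Readout: reporter transcript by RT-PCR + capillary electrophoresis, fluorescence intensity; positive direction vs DMSO.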

[19] = ATG_GAL4_TRANS: Attagene TRANS-FACTORIAL HepG2 Assay for GAL4 (Internal Marker) (AID 2282976; active = hit-call score of the fitted dose curve at least 0.9, where 1 is the maximum); conditions: HepG2 Attagene TRANS GAL4 internal marker reporter
Method in brief: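 RT-PCR/capillary electrophoresis readout of reporter mRNA. HepG2, transient MRTU transfection (GAL4-UAS reporters), 24 h compound exposure. Background-control endpoint, positive direction vs DMSO baseline.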

[20] = target: Estrogen receptor (Homo sapiens) (UniProt P03372); assay: ATG_ERa_TRANS: Attagene TRANS-FACTORIAL HepG2 Assay for human Estrogen Receptor alpha (ERa) (AID 2282970; active = hit-call score of the fitted dose curve at least 0.9, where 1 is the maximum); conditions: HepG2 Attagene TRANS ERa GAL4 reporter, mRNA
Chain of Estrogen receptor (Homo sapiens) (P03372 whole entry, looked up, the tested form may be a part): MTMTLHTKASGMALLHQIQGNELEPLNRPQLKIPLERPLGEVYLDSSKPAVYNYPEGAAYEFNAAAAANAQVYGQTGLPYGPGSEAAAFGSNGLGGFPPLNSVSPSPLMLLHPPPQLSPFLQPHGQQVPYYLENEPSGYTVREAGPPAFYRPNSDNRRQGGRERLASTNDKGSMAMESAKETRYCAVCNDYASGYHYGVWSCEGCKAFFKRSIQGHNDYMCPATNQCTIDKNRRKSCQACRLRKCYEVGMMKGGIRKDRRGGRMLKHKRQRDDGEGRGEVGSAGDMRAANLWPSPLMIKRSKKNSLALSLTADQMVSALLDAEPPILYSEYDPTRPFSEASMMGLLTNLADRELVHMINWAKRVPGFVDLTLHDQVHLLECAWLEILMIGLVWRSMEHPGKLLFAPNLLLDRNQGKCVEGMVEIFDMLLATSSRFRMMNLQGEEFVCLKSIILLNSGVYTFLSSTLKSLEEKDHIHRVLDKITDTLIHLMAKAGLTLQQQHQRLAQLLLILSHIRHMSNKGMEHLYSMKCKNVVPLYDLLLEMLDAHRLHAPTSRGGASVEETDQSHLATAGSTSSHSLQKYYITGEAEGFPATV
Method in brief: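 Reporter mRNA induction after 24 hours, detected by fluorescent RT-PCR and capillary electrophoresis, gives the read-out. Cells are HepG2 transiently transfected with GAL4-UAS reporter transcription units responding to chimeric NR-Gal4. Activity is taken as gain of signal over DMSO baseline.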

Measured: AC50

C=CC(O)CCCCC (centres undefined)
active: [2] 58.6 µM | [6] 100 µM | [11] 27 µM | [14] 48.4 µM | [16] 48.1 µM
not listed: [18] | [19] | [20]
inactive: all other assays above

CCCO[Si](OCCC)(OCCC)OCCC
active: [4] 42.2 µM
not listed: [15] | [20]
inactive: all other assays above

CC(=O)OC/C=C(C)/C=C/C=C(C)/C=C/C1=C(C)CCCC1(C)C
active: [2] 72.2 µM | [3] 0.426 µM | [6] 138 µM | [7] 172 µM | [8] 100 µM | [11] 100 µM | [13] 1.23 µM | [14] 0.946 µM
not listed: [15] | [18]
inactive: all other assays above

CC(C)(C)c1cc(CCC(=O)OCCSCCOC(=O)CCc2cc(C(C)(C)C)c(O)c(C(C)(C)C)c2)cc(C(C)(C)C)c1O
not listed: [19] | [20]
inactive: all other assays above

C[C@]12CC[C@@H]3c4ccc(O)cc4CC[C@H]3[C@@H]1CC[C@@H]2O
inactive: [1] | [2] | [3] | [4] | [5] | [6] | [7] | [8] | [9] | [10] | [11] | [12] | [13] | [14] | [18] | [15] | [16] | [17] | [19]
active: [3] 5.88 µM [middle of 4 runs] | [4] 27 µM | [8] 26.5 µM and 25.8 µM | [14] 8.99 µM and 4.21 µM

CCOC(=O)C=Cc1ccccc1
active: [3] 27.8 µM
not listed: [15] | [16]
inactive: all other assays above

CCCCC1CCCCC(=O)O1 (centres undefined)
active: [4] 44.3 µM
not listed: [15] | [19]
inactive: all other assays above

CC(=O)c1ccc(C)cc1
not listed: [15]
inactive: all other assays above

C=C(C)C(=O)OCCC(C)OC(=O)C(=C)C (centres undefined)
active: [3] 56.2 µM
not listed: [18] | [19]
inactive: all other assays above

CCc1cccc(O)c1
active: [3] 28.1 µM | [14] 49.3 µM
not listed: [15] | [16] | [17] | [18]
inactive: all other assays above

O=C(c1ccc(OCCN2CCCCC2)cc1)c1c(-c2ccc(O)cc2)sc2cc(O)ccc12
active: [2] 11.1 µM [middle of 4 runs] | [3] 2.79 µM [middle of 4 runs] | [5] 11.1 µM and 15.6 µM | [6] 13 µM and 18 µM | [7] 11.1 µM and 16.7 µM | [8] 6.38 µM and 2.85 µM and 2.92 µM | [10] 19.3 µM and 8.31 µM | [11] 11.1 µM and 15.5 µM | [12] 20.4 µM and 11.1 µM | [13] 14.7 µM | [16] 11.1 µM and 8.64 µM and 12 µM
inactive: [1] | [2] | [3] | [4] | [5] | [6] | [7] | [8] | [9] | [10] | [11] | [12] | [13] | [14] | [16] | [17]

CCCCOCCOCCOCCO
inactive: all assays above

O=C1CCCCCCCCCCCC(=O)OCCO1
not listed: [19] | [20]
inactive: all other assays above

CC1=C(C=O)C(C)(C)CCC1
active: [3] 1.75 µM
not listed: [15] | [16] | [17] | [19]
inactive: all other assays above
